CtBP-E1A inh – inhibitors of CtBP/E1A interaction | AlphaScreen GST-E1A/His-CtBP binding, 1536-well; stronger effect = lower value | activity change, % (concentration not given with the values) | hit rate 0.49% among 340,000; in the data active means activity change below about -65%; inconclusive means mostly about -30% to -63%; further: on the % scale 0 is the no-effect control and ±100 the full control effect
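AlphaScreen with 125 nM GST-E1A and 125 nM His-CtBP (5X stocks) in Tris pH 8.0, 300 mM NaCl, BSA, Tween 20, TCEP. Compounds preincubated 2 h at 37 deg C, then glutathione donor/nickel acceptor beads added for 1 h at 37 deg C in dark.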
HP1b binding inh – blocks HP1-beta chromodomain binding to methylated histone tails | AlphaScreen HP1-beta / biotin-H3K9me3 peptide binding | Potency, µM (doses to about 114 µM), without a hit: at the highest dose activity change, negative = inhibition, most hits filed as inhibitors | hit rate 0.56% among 390,000 | AID 540317; further: potency means the concentration at half of the fitted maximal effect; nearly all actives have a fitted effect of over 70% in size
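HP1-beta protein (50 nM final) preincubated 30 min at room temperature with biotinylated H3(1-18)K9me3 peptide (50 nM) in PBS pH 7.4, 0.01% Tween-20, then compound added for 30 min. AlphaScreen streptavidin donor/nickel chelate acceptor beads (10 ug/mL final), 30 min dark, luminescence read.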
Six1-Eya2 inh – blocks human Six1 binding to Eya2 | Q15475+O00167 | AlphaScreen GST-Six1/His-Eya2 binding, biochemical; stronger effect = lower value | activity change, % (concentration not given with the values) | hit rate 0.56% among 360,000 | AID 651725; in the data active means activity change below about -65%; inconclusive means mostly about -30% to -63%; further: on the % scale 0 is the no-effect control and ±100 the full control effect
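GST-Six1 + His-Eya2 (5X stock: 250/500 nM); Tris pH 8.0, 300 mM NaCl, 0.05% BSA, 0.02% Tween 20; GSH donor/Ni acceptor beads; 1 h 37 °C dark; AlphaScreen readout.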
G9a inh – blocks human histone lysine methyltransferase G9a | Potency, µM (titrated, usually from 102 µM), without a hit: at the highest dose activity, negative = inhibition, usual class: inhibitors | Q96KQ7 | G9a H3K9 monomethylation, AlphaScreen, 2 h | hit rate 8.8% among 350,000; further: potency means the concentration at half of the fitted maximal effect; on the % scale 0 is the no-effect control and ±100 the full control effect; nearly all actives have a fitted effect of over 75% in size
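AlphaScreen read-out: biotin-H3K9 peptide (500 nM) methylation by 20 nM enzyme with 20 uM SAM, 2 h at room temperature after 15 min compound preincubation; anti-monomethyl H3K9 antibody plus donor/acceptor beads, 10 min dark.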
BAZ2B block – inhibitors of human BAZ2B bromodomain. AlphaScreen BAZ2B-H3K14Ac peptide displacement. Potency, µM (doses to about 114 µM), inactives show at the top dose activity change, negative = inhibition, most hits filed as inhibitors. hit rate 4.4% among 360,000. AID 504333. Q9UIF8; further: potency means the concentration at half of the fitted maximal effect; on the % scale 0 is the no-effect control and ±100 the full control effect; nearly all actives have a fitted effect of over 60% in size
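BAZ2B (50 nM) with biotin-H3(5-23)K14Ac peptide (50 nM) in PBS pH 7.4, 0.01% Tween-20, preformed 30 min, then compound 30 min at room temperature; top concentration 110uM. AlphaScreen streptavidin donor/nickel chelate acceptor beads (10 ug/mL final), 20 min dark, signal read.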
JMJD2A Tudor – blocks the human JMJD2A Tudor domain; Potency, µM (titrated, usually from 114 µM), inactives show top-dose activity change, negative = inhibition, usual class: inhibitors; hit rate 4.4% among 390,000; O75164; AlphaScreen JMJD2A-Tudor / H3K4me3 peptide binding; AID 504339; further: potency means the concentration at half of the fitted maximal effect; on the % scale 0 is the no-effect control and ±100 the full control effect; nearly all actives have a fitted effect of over 50% in size
* marks the source's active call; other numbers are inactive results; ? = inconclusive; / = no result given; ! = not active in a repeat; [ ] = another dose, or the depositor's remark. This is a sample that favours compounds with a hit; in the whole collection about 10% have one here. Unless noted, the call rests on the fitted dose curve; in most records, active means well fitted inhibition curve with a large enough effect; inconclusive means small, poorly fitted or top-dose-only effect; inactive means no such curve, though single readings can be large or run the other way.

SMILES	CtBP-E1A inh	HP1b binding inh	Six1-Eya2 inh	G9a inh	BAZ2B block	JMJD2A Tudor
Cc1ccccc1C(=O)c1cccn1CC(=O)NCc1ccccc1	0.4	22.3%	-4.7	-6.1%	-1.2%	-4.5%
COc1cc(NC(=S)Nc2cccnc2)cc(OC)c1	0.3	-16.2%	-12.8	15.8µM*	-25.2%	-10.4%
CCN(Cc1ccccc1)S(=O)(=O)c1ccc(C(=O)N(CCCN(C)C)c2nc3c(C)c(C)ccc3s2)cc1	?	-10.8%	-17.9	35.5µM*	10µM*	?
O=C(N/N=C/c1cccnc1)c1ccc(Cl)c(Cl)c1	2.7	36.6%	-17.9	/	/	3.2%
O=S(=O)(Nc1ncccn1)c1ccc(-n2cnnn2)cc1	/	33.3%	7.5	-26.6%	-18.3%	-2.9%
CCCN1C(=O)/C(=C/c2ccc(C)o2)NC1=S	/	/	/	7.94µM*	?	/
O=C(NC(Nc1nc2ccc([N+](=O)[O-])cc2s1)(C(F)(F)F)C(F)(F)F)c1ccccc1Cl	-2.0	3.1%	-7.0	79.4µM*	-38.3%	?
CN(CC(=O)Nc1ccccc1C(F)(F)F)Cc1c(O)ccc2ccccc12	6.9	-29.7%	-4.5	7.94µM*	?	79.4µM*
O=C(O)C(Sc1ccncn1)c1ccccc1 (stereo not drawn)	6.6	45.1%	1.9	-6.8%	-13.1%	-8.6%
O=C(/C=C/c1ccccc1)c1ccc2c(c1)OCO2	/	72.3%	4.2	33.5%	12.5%	22.4%
COCCN(C(=O)COC(=O)c1ccccc1NCc1ccco1)c1c(N)n(Cc2ccccc2)c(=O)[nH]c1=O	6.1	21.8%	-7.3	79.4µM*	-30.4%	-16.2%
O=c1[nH]c2cccc(F)c2n2cccc12	-15.2	6.0%	0.0	-5.4%[2.33 µM]	1.4%	-7.1%
Cc1cccc(NS(=O)(=O)c2ccc(Br)s2)n1	7.7	25.1%	6.0	?	-8.1%	-11.3%
CN(C)c1ccc(C2/C(=C(/O)c3ccccc3)C(=O)C(=O)N2CCCC(=O)O)cc1 (stereo not drawn)	7.2	26.5%	-2.8	?	-26.0%	?
CCCCOCCCNC(=O)C[C@@H]1C[C@@]2(C(=O)OC)CC(C)(C)CC=C2N(Cc2cccc3ccccc23)C1=O	-15.8	/	-1.0	/	/	/
CCN(CC)CCCC(C)NC(=O)c1cccc(S(=O)(=O)N2CCc3ccccc32)c1 (stereo not drawn)	3.9	-15.9%	1.2	44.7µM*	-12.0%	-27.7%
Cc1cc(=O)c2cc3nc(-c4cccnc4)oc3c(Br)c2o1	/	/	/	39.8µM*	79.4µM*	/
COc1ccc(N2CCN(C(=O)c3ccc(C(C)(C)C)cc3)CC2)cc1	-21.1	?	-23.1	?	44.7µM*	56.2µM*
O=[N+]([O-])c1cccc(-c2ccc(CN3CCCCC3)o2)c1	1.5	17.0%	-16.6	/	-36.2%	-20.4%
COc1cc(/C=N/N(CCO)C2=NS(=O)(=O)c3ccccc32)cc(OC)c1OC	-90.4*	57.0%	-65.5*	0.6%	-10.0%	-21.2%
Cc1ccc(NC(=O)CCSc2nc(-c3ccco3)cc(C(F)(F)F)n2)cc1F	/	40.3%	/	17.4%[59 µM]	2.9%	-3.4%
O=C(O)C1NCCc2ccccc21 (stereo not drawn)	9.2	-13.4%	0.3	39.8µM*	?	?
Cn1c2c(sc1=O)CCC2	-0.2	8.2%	-2.1	/	/	-16.6%
CN=C(c1ccc(C)cc1)n1c(=S)nc(-c2ccc(C)cc2)n(C)c1=S	/	?	9.0	39.8µM*	-21.9%	6.8%[11.4 µM]
CCn1c(=O)[nH]c(=O)c2c(N)c(C(=O)c3cc(F)ccc3F)sc21	-21.1	-0.8%	-25.1	-10.5%[59 µM]	-5.1%	-20.0%
SMILES	CtBP-E1A inh	HP1b binding inh	Six1-Eya2 inh	G9a inh	BAZ2B block	JMJD2A Tudor
O=C(NCC1CCCO1)C(=O)N/N=C/c1cc(Cl)ccc1O (stereo not drawn)	-94.4*	31.0%	-80.0*	-1.9%	?	39.8µM*
C#CCOCCOCCOCCNc1nc(N2CCN(C(=O)[C@H](CCCCN)n3cc(CN)nn3)CC2)nc(N2CCN(C(=O)[C@H](CC(N)=O)n3cc(C(N)[C@H](C)CC)nn3)CC2)n1 (stereo partly drawn)	-0.8	14.9%	-7.3	/	/	39.8µM*
C/C(=N\Nc1cccc(C(F)(F)F)c1)c1ccc(O)cc1	-6.7	?	2.7	8.91µM*	?	44.7µM*
Cn1c2ccccc2c2nnc(NN)nc21	?	47.4%	-17.8	/	?	-32.6%
COc1ccc(OCCCn2c(CCNC(=O)C3CCCCC3)nc3ccccc32)cc1	/	25.7%[57 µM]	/	/	/	-13.1%[57.1 µM]
CCc1ccccc1-n1nnnc1SCC(=O)Nc1ccc(N2CCN(C)CC2)cc1	/	49.7%	-9.8	50.1µM*	?	10.1%
Cc1c(CCNC(=O)C(C)(C)C)sc2nc(-c3ccc(F)cc3)nn12	/	25.9%	/	?	3.8%	-0.3%
c1ccc(-c2cn(C[C@H]3CC[C@H](Cn4cc(-c5ccccn5)nn4)O3)nn2)nc1	-90.2*	-1.7%	-91.7*	/	0.794µM*	0.891µM*
Cc1cc(C)n2c(Nc3ccc4c(c3)OCCO4)c(C(C)C)nc2n1	-4.1	/	-8.6	/	/	/
Cc1ccc([C@H]2N[C@]3(CCCN(Cc4ccccc4)C3=O)[C@H]3C(=O)N(C)C(=O)[C@@H]23)cc1	3.7	/	-7.0	/	/	/
Cc1ccc(NC2CCCN(C(=O)c3cccs3)C2)cc1C (stereo not drawn)	/	-6.0%	-9.7	35.5µM*	-38.3%	-32.9%
O=C(NCCCn1ccnc1)C(=O)NCC(c1cccnc1)N1CCN(c2ccccc2)CC1 (stereo not drawn)	-24.0	10.8%	3.8	?	50.1µM*	56.2µM*
Cc1ccc(S(=O)(=O)c2c(Nc3cc(C)ccc3C)sc(C(=O)c3ccc4c(c3)OCO4)c2N)cc1	/	20.8%[57 µM]	/	6.1%[59 µM]	?	-29.7%
C=CCC1(O)CC(c2ccco2)NC(c2ccco2)C1CCC (stereo not drawn)	6.7	?	-4.4	31.6µM*	50.1µM*	4.47µM*
O=C(O)c1ccccc1CC(CCc1ccccc1)C(=O)O (stereo not drawn)	6.2	-9.4%[57 µM]	7.6	/	/	10µM*
